Experimental data reported in PubChem BioAssay.
Activity calls are given as the source filed them.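 Rule for the calls, unless noted: active = viability loss from added drug above about 55%, and viability with drug at most 40%, in both replicates (limit read from the data, passing the limit was not always enough); inconclusive = both conditions met in only one replicate; inactive = neither replicate meets both conditions.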

What was measured:
[1] = reducers of endogenous Her2 protein level, primary screen, SKBR3 breast tumor cells, AlphaScreen, ATP viability (AID 461;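 active = Her2 level under about 52% in both replicate screens, with viability over 70% of control, limit read from the data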;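 for Her2 level: lower value means less Her2 protein in the cells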;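 for viability: percent of carrier control wells set as 100% viability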); conditions: 18-24 h, measured here: SKBR3 viability, ATP luminescence, at 10 µM
[2] = target: Receptor tyrosine-protein kinase erbB-2 (Homo sapiens) (UniProt P04626); experiment: as above; conditions: 18-24 h, at 10 µM, stronger effect = lower value
Sequence of Receptor tyrosine-protein kinase erbB-2 (Homo sapiens) (P04626 whole entry, looked up): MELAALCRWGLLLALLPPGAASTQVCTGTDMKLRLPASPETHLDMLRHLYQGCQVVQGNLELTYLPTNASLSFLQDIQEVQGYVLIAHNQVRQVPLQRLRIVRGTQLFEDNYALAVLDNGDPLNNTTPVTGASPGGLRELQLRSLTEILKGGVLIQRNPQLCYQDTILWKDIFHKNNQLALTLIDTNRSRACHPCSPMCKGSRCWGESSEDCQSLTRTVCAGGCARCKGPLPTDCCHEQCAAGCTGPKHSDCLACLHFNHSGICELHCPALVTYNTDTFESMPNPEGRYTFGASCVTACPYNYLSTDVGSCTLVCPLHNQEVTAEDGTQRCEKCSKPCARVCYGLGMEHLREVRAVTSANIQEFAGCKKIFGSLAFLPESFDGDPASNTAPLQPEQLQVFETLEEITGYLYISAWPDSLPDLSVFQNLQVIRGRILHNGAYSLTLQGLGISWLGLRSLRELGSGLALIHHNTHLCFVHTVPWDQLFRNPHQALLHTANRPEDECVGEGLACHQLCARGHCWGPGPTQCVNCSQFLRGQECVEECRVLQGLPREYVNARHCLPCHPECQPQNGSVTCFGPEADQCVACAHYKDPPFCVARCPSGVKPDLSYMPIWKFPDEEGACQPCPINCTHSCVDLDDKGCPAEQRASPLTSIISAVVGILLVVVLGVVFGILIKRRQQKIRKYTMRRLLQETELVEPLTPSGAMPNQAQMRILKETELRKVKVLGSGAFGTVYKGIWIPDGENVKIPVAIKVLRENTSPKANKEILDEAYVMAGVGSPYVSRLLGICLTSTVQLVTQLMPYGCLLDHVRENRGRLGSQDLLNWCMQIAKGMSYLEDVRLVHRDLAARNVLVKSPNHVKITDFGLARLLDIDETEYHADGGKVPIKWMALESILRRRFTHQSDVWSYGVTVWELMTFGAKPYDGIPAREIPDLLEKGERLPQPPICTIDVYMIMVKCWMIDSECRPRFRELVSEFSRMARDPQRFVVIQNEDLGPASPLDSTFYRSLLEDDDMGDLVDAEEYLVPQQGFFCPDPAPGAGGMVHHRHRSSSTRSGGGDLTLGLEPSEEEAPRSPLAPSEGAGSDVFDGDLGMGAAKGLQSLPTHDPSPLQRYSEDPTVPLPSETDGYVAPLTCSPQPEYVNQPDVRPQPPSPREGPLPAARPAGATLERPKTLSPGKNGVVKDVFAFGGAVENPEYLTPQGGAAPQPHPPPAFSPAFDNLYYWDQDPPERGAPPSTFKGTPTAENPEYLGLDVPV

[3] = SK-BR-3 cell growth inhibitors, pilot screen, 24 h, human (AID 572;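 active = viability at or below 10% of carrier control in both of two separate runs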;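 note: compound exposure lasted between 18 and 24 h rather than exactly 24 h; 100% = carrier-treated control wells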); conditions: SK-BR-3 viability, CellTiter-Glo luminescence, at 10 µM, stronger effect = lower value
[4] = growth inhibitors of H69AR lung tumor, primary screen, human, duplicate replicates (AID 580;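 active = viability at or under a set limit in both replicates, limit being median viability minus 3 SD, cut at about 48% in these data, passing the limit was not always enough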;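 note: 100% = mean luminescence of untreated wells and 0% = no signal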); conditions: H69AR lung tumor cells viability, ATP luminescence, 72 h; at 10 µM; stronger effect = lower value
[5] = reversal of MRP1-mediated doxorubicin resistance, pilot screen, H69AR cells, doxorubicin co-treatment (AID 601); conditions: CellTiter-Glo, 72 h, at 10 µM; for differential viability (reversal): stronger effect = higher value
[6] = 384-well plate pilot, post-Golgi transport modulator project, inhibition of yeast transport mutant growth (AID 636; in the data active = inhibition above about 31%); conditions: absorbance 615 nm, about 18 h, stronger effect = higher value
[7] = growth suppression of yeast trafficking mutant, preliminary HTS, modulators of trafficking downstream of Golgi apparatus project, 1536-format plate, OD 615 nm (AID 637; in the data active = inhibition above about 30%); conditions: yeast transport mutant growth, absorbance 615 nm, 18 h; stronger effect = higher value
[8] = H69AR cells + 2 uM doxorubicin, measured here: viability with 2 uM doxorubicin, stronger effect = lower value
[9] = H69AR cells, compound alone cytotoxicity

For `O=C(CSc1n[nH]c(-c2ccco2)n1)Nc1sc2c(c1C(=O)Nc1ccccc1)CCCC2`, the viability [1] was 99.5%, the Her2 level [2] was 99% (inactive) and the viability [3] was 99.5% (inactive). The viability [4] was 65.9% (inactive), the differential viability (reversal) ([5]; H69AR cells + 2 uM doxorubicin) was -13% (inactive) and the viability [5, 8] was 78.9%. For the same compound, the viability [5, 9] was 65.9%, the inhibition [6] was -4.42% (inactive) and the inhibition [7] was -10.7% (inactive).

With `COc1cc2c(N3CCOCC3)cc(O)c(CC(=O)Nc3ccccc3)c2cc1OC` the viability [1] was 90.5%, the Her2 level [2] was 98.5% (inactive) and the viability [3] was 90.5% (inactive). The viability [4] was 75.3% (inactive), the differential viability (reversal) ([5]; H69AR cells + 2 uM doxorubicin) was -14% (inactive) and the viability [5, 8] was 89.3%. For the same compound, the viability [5, 9] was 75.3%, the inhibition [6] was -5.32% (inactive) and the inhibition [7] was -6.89% (inactive).

For `COc1ccccc1NC(=O)NCCCN1CCN(c2cccc(Cl)c2)CC1`, the viability [1] was 77%, the Her2 level [2] was 70.5% (inactive) and the viability [3] was 77% (inactive). For the same compound, the viability [4] was 72.6% (inactive), the differential viability (reversal) ([5]; H69AR cells + 2 uM doxorubicin) was -14.3% (inactive) and the viability [5, 8] was 86.8%. The viability [5, 9] was 72.6%, the inhibition [6] was 4.4% (inactive) and the inhibition [7] was -7.7% (inactive).

With `Cn1c(-c2ccc(C(C)(C)C)cc2)n[nH]c1=S` the viability [1] was 106%, the Her2 level [2] was 106% (inactive) and the viability [3] was 106% (inactive). For the same compound, the viability [4] was 82.1% (inactive), the differential viability (reversal) ([5]; H69AR cells + 2 uM doxorubicin) was 1.74% (inactive) and the viability [5, 8] was 80.4%. For the same compound, the viability [5, 9] was 82.1%, the inhibition [6] was -4.68% (inactive) and the inhibition [7] was -2.13% (inactive).

For `Nc1nonc1C(=O)NCCNCc1cc(Br)ccc1OCc1ccccc1F`, the viability [1] was 97.5%, the Her2 level [2] was 78.5% (inactive) and the viability [3] was 97.5% (inactive). The viability [4] was 66.8% (inactive), the differential viability (reversal) ([5]; H69AR cells + 2 uM doxorubicin) was -1.58% (inactive) and the viability [5, 8] was 68.4%. For the same compound, the viability [5, 9] was 66.8%, the inhibition [6] was -5.87% (inactive) and the inhibition [7] was -6.13% (inactive).

For `Oc1ccc(N2CCN(C(c3ccncc3)c3nnnn3C3CCCC3)CC2)cc1` (stereo not drawn), the viability [1] was 76%, the Her2 level [2] was 82.5% (inactive) and the viability [3] was 76% (inactive). The viability [4] was 91.9% (inactive), the differential viability (reversal) ([5]; H69AR cells + 2 uM doxorubicin) was 4.33% (inactive) and the viability [5, 8] was 87.6%. The viability [5, 9] was 91.9%, the inhibition [6] was -5.2% (inactive) and the inhibition [7] was 2.58% (inactive).

With `CCc1ccc2oc(-c3cc(N)ccc3Cl)nc2c1` the viability [1] was 102%, the Her2 level [2] was 87.5% (inactive) and the viability [3] was 102% (inactive). For the same compound, the viability [4] was 77.2% (inactive), the differential viability (reversal) ([5]; H69AR cells + 2 uM doxorubicin) was -12.2% (inactive) and the viability [5, 8] was 89.4%. The viability [5, 9] was 77.2%, the inhibition [6] was -0.54% (inactive) and the inhibition [7] was -4% (inactive).

With `O=C(CN1CCC(c2nc3ccccc3s2)CC1)NCc1cccs1` the viability [1] was 110%, the Her2 level [2] was 91% (inactive) and the viability [3] was 110% (inactive). For the same compound, the viability [4] was 85.3% (inactive), the differential viability (reversal) ([5]; H69AR cells + 2 uM doxorubicin) was -3.33% (inactive) and the viability [5, 8] was 88.6%. The viability [5, 9] was 85.3%, the inhibition [6] was -0.8% (inactive) and the inhibition [7] was 6.72% (inactive).

In the case of `O=C(NC1CCCCC1)C(c1ccccc1)N(Cc1ccco1)C(=O)Cn1cnc2ccccc21` (stereo not drawn), the viability [1] is reported as 102%, the Her2 level [2] is reported as 90% (inactive) and the viability [3] is reported as 102% (inactive). The viability [4] was 78.3% (inactive), the differential viability (reversal) ([5]; H69AR cells + 2 uM doxorubicin) was 8.18% (inactive) and the viability [5, 8] was 70.1%. The viability [5, 9] was 78.3%, the inhibition [6] was -5.33% (inactive) and the inhibition [7] was -4.92% (inactive).

With `Cc1ccc(C(C)C)c(OCc2nnc(SCC(=O)Nc3ncc(C)s3)n2C)c1` the viability [1] was 89.5%, the Her2 level [2] was 86% (inactive) and the viability [3] was 89.5% (inactive). The viability [4] was 41.1% (active), the differential viability (reversal) ([5]; H69AR cells + 2 uM doxorubicin) was 1.44% (inactive) and the viability [5, 8] was 39.7%. The viability [5, 9] was 41.1%, the inhibition [6] was 0% (inactive) and the inhibition [7] was -5.48% (inactive).

With `O=C(Cn1nc(-c2ccc(Cl)cc2)ccc1=O)NCCCN1CCN(Cc2ccccc2)CC1` the viability [1] was 75%, the Her2 level [2] was 106% (inactive) and the viability [3] was 75% (inactive). For the same compound, the viability [4] was 90.1% (inactive), the differential viability (reversal) ([5]; H69AR cells + 2 uM doxorubicin) was -3.28% (inactive) and the viability [5, 8] was 93.4%. For the same compound, the viability [5, 9] was 90.1%, the inhibition [6] was -0.26% (inactive) and the inhibition [7] was -3.55% (inactive).

In the case of `COc1ccc(C)cc1NC(=O)CCC(=O)Nc1ccc2nc(N3CCN(C)CC3)cc(C)c2c1`, the viability [1] is reported as 70.5%, the Her2 level [2] is reported as 123% (inactive) and the viability [3] is reported as 70.5% (inactive). For the same compound, the viability [4] was 93.2% (inactive), the differential viability (reversal) ([5]; H69AR cells + 2 uM doxorubicin) was 6.93% (inactive) and the viability [5, 8] was 86.2%. The viability [5, 9] was 93.2%, the inhibition [6] was 3.95% (inactive) and the inhibition [7] was -6.17% (inactive).

With `CCOC(=O)N1CCC(NC(=O)c2ccc3nc(N4CCOCC4)sc3c2)CC1` the viability [1] was 102%, the Her2 level [2] was 105% (inactive) and the viability [3] was 102% (inactive). For the same compound, the viability [4] was 97.1% (inactive), the differential viability (reversal) ([5]; H69AR cells + 2 uM doxorubicin) was -2.62% (inactive) and the viability [5, 8] was 99.7%. The viability [5, 9] was 97.1%, the inhibition [6] was -4.74% (inactive) and the inhibition [7] was -0.32% (inactive).

With `Nc1ncnc2oc(-c3ccco3)c(-c3ccco3)c12` the viability [1] was 96.5%, the Her2 level [2] was 77% (inactive) and the viability [3] was 96.5% (inactive). For the same compound, the viability [4] was 75.7% (inactive), the differential viability (reversal) ([5]; H69AR cells + 2 uM doxorubicin) was 7.29% (inactive) and the viability [5, 8] was 68.4%. The viability [5, 9] was 75.7%, the inhibition [6] was -0.13% (inactive) and the inhibition [7] was -4.03% (inactive).

With `CCOc1ccc2nc(NC(=O)C(NS(=O)(=O)c3cccs3)C(C)C)sc2c1` (stereo not drawn) the viability [1] was 116%, the Her2 level [2] was 68.5% (inactive) and the viability [3] was 116% (inactive). For the same compound, the viability [4] was 86.7% (inactive), the differential viability (reversal) ([5]; H69AR cells + 2 uM doxorubicin) was 11.7% (inactive) and the viability [5, 8] was 75%. The viability [5, 9] was 86.7%, the inhibition [6] was 0% (inactive) and the inhibition [7] was -1.9% (inactive).

In the case of `c1ccc(CN2CCN(c3ncnc4c3[nH]c3ccccc34)CC2)cc1`, the viability [1] is reported as 121%, the Her2 level [2] is reported as 47% (active) and the viability [3] is reported as 121% (inactive). For the same compound, the viability [4] was 60.6% (inactive), the differential viability (reversal) ([5]; H69AR cells + 2 uM doxorubicin) was -22.6% (inactive) and the viability [5, 8] was 83.2%. For the same compound, the viability [5, 9] was 60.6%, the inhibition [6] was -6% (inactive) and the inhibition [7] was 2.1% (inactive).

In the case of `CCn1c(SCc2nc(-c3cccs3)no2)nnc1-c1c[nH]c2ccccc12`, the viability [1] is reported as 99%, the Her2 level [2] is reported as 65.5% (inactive) and the viability [3] is reported as 99% (inactive). For the same compound, the viability [4] was 78.8% (inactive), the differential viability (reversal) ([5]; H69AR cells + 2 uM doxorubicin) was 4.39% (inactive) and the viability [5, 8] was 74.4%. The viability [5, 9] was 78.8%, the inhibition [6] was -5.26% (inactive) and the inhibition [7] was -5.67% (inactive).
